Screens: PubChem BioAssay, Sanford-Burnham Center for Chemical Genomics
Shown are actives, neighbours in structure and some others; about 2.9% of the full set was active somewhere.
PfGluPho inh: PfG6PD enzyme inhibitors, primary screen, biochemical, fluorescence intensity, uHTS; 0.78% of 350,000 active; PfGluPho enzyme, NADPH resazurin-diaphorase fluorescence; glucose-6-phosphate dehydrogenase-6-phosphogluconolactonase (Plasmodium falciparum 3D7); AID 504690, 2011; inhibition, % at 20 µM;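 active = inhibition reaching at least a set limit at 20 µM in the primary screen, cut at about 59% in these data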;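 also: 0% = DMSO wells with substrate and 100% = DMSO wells lacking glucose-6-phosphate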
APOBEC3A inh: APOBEC3A ssDNA deaminase inhibitors, primary screen, selectivity assay for APOBEC3G inhibitor project, biochemical, FAM/TAMRA oligo cleavage fluorescence; DNA dC->dU-editing enzyme APOBEC-3A (Homo sapiens), P31941; recombinant A3A, FAM/TAMRA ssDNA deamination fluorescence; inhibition, % at 20 µM; 0.41% of 330,000 active; AID 493011, 2011;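 active = at least 40% inhibition at 20 µM here, with at most 30% in a related deaminase screen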;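 also: plate controls were A3A with DMSO for no effect and wells lacking A3A enzyme for full effect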
Target sequence (P31941 whole entry, looked up): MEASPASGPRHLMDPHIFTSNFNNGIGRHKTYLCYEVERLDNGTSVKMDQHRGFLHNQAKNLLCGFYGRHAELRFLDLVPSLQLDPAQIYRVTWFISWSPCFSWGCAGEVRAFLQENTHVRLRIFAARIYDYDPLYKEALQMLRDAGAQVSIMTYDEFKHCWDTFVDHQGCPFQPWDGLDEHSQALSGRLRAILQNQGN
NadD inh: inhibitors of S. aureus NadD, primary screen, biochemical, colorimetric, uHTS; inhibition, % at 20 µM; Nicotinate-nucleotide adenylyltransferase NadD (Staphylococcus aureus N315); purified NadD enzyme, colorimetric absorbance read-out; 0.78% of 360,000 active; in the data active = inhibition above about 26%
Cardio protect: cardioprotection against H2O2-induced cell death, primary screen, uHTS, H9c2 cells, ATPLite luminescence. H9c2 cardiomyocytes, H2O2 injury protection, 2 h. protection from H2O2 cell death, % at 20 µM. 0.63% of 360,000 active. AID 588492, 2011;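 active = compounds giving at least 50% protection of heart cells from peroxide-induced death in the single-dose screen, raw or plate-pattern-corrected value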;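 also: 0% = DMSO wells with peroxide and 100% = DMSO wells without peroxide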
APOBEC3G inh: APOBEC3G DNA deaminase inhibitors, primary screen, biochemical, fluorescence, single-stranded DNA substrate, uHTS | recombinant A3G, ssDNA deamination FAM/TAMRA fluorescence | inhibition, % at 20 µM | 0.28% of 330,000 active | AID 493012, 2011;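 active = inhibition of at least 40% at 20 µM, with no more than 30% in the related APOBEC3A deaminase screen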;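 also: plate controls were DMSO wells with A3G for no effect and wells lacking A3G enzyme for full effect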
Target sequence (Q9HC16 whole entry, looked up): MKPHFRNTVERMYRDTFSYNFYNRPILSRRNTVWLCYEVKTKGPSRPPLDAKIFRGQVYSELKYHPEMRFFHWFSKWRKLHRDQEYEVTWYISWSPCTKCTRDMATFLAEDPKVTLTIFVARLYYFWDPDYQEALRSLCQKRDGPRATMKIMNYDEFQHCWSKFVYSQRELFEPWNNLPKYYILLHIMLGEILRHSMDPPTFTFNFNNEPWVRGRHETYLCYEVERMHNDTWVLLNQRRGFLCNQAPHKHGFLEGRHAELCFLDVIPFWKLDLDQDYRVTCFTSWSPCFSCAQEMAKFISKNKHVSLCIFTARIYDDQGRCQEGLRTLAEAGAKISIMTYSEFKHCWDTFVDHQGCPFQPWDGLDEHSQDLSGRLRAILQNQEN
H9c2 TAG inh: inhibitors of triacylglycerol accumulation, primary screen, cell-based, uHTS, fluorescence, H9c2; H9c2 cells, Nile Red lipid (TAG) fluorescence; cells loaded with 200 µM oleic acid; inhibition, % at 12.5 µM; 0.66% of 230,000 active;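 active = pattern-corrected inhibition of lipid staining of at least 50% with the nuclear-stain viability signal not falling by more than 50%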;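 also: 0% = DMSO wells and 100% = triacsin C control wells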
* = called active by the depositor; / = not tested or not shown.

SMILES | PfGluPho inh | APOBEC3A inh | NadD inh | Cardio protect | APOBEC3G inh | H9c2 TAG inh
Cc1ccccc1Oc1nc(-c2ccccn2)nc2ccccc12 | 10.9 | 0.4 | 7.6 | -6.3 | -0.8 | 57.2*
CC(C)(C)S(=O)N1Cc2cc(C(=O)NCc3ccc(Oc4ccccc4)cc3)nc(-c3cccc(-c4cc5ccccc5o4)c3)c2[C@@H]1CCO (stereo partly drawn) | / | / | 32.5* | -5.6 | / | /
COC(=O)C1=C(C)N(Cc2ccccc2)C(=NCc2ccccc2)N[C@H]1c1cccc(F)c1 | 14.1 | 25.0 | 1.3 | -13.8 | -1.6 | 91.8*
CC(C)N=c1cc2n(-c3ccc(Cl)cc3)c3ccccc3nc-2cc1Nc1ccc(Cl)cc1 | 18.1 | -3.0 | 10.1 | -43.8 | -0.9 | 137.1*
CCOC1=C2CN(S(=O)(=O)c3ccc(C)cc3)[C@@H](c3cccc4ccccc34)C[C@H]2[C@H]2C(=O)N(c3ccccc3)C(=O)[C@H]2C1 | / | / | 11.1 | 6.1 | / | /
CC1CC(C)CN(S(=O)(=O)c2ccc(C(=O)Nc3nnc(-c4cccs4)o3)cc2)C1 (stereo not drawn) | -39.2 | -6.0 | 26.2 | 50.3* | -9.2 | 7.2
O=C1C2C3C=CC(CC3)C2C(=O)N1c1cccc(Br)c1 (stereo not drawn) | 2.6 | -2.4 | 0.3 | 75.5* | -4.3 | /
O=S(=O)(c1ccccc1)N1CCN=C1SCc1ccc(Cl)c(Cl)c1 | 20.7 | -5.5 | 4.6 | -12.7 | -7.0 | /
COc1cc(C(=O)N/N=C(\C)c2ccccn2)cc(OC)c1OC | -15.1 | -1.3 | 0.2 | 58.5* | -6.9 | -11.6
OC[C@@H]1CN(Cc2ccc(Cl)cc2)C[C@H](n2cnc3c(NC4CCC4)ncnc32)O1 | / | / | -0.7 | -5.3 | / | -0.3
CN(c1ccccc1)S(=O)(=O)c1cccc(NC(=O)CN2CCCc3ccccc32)c1 | 34.2 | 0.0 | 0.0 | -8.8 | 0.3 | -6.7
COc1cc(/C=N/NC(=O)c2cc(-c3ccc4c(c3)OCO4)n[nH]2)ccc1O | 22.5 | -2.5 | 12.5 | 73.6* | -3.7 | /
O=C(COC(=O)c1ccc([N+](=O)[O-])o1)Nc1cccc(S(=O)(=O)N2CCCCC2)c1 | 17.1 | 5.7 | -8.7 | 53.4* | -5.2 | 15.4
Cc1nn(-c2ccccc2)nc1C(=O)Nc1cccc(C(=O)NC2CC2)c1 | 6.8 | / | -0.3 | 61.3* | / | 15.1
Cc1cccc(C(=O)N2CCc3cc(-c4nc(NC(=O)CN5CCCC5)sc4C)ccc32)c1 | -1.8 | 1.2 | 8.3 | 16.2 | -3.2 | /
COc1ccc(NS(=O)(=O)c2ccc(N3CCOCC3)c(NC(=O)c3ccc(F)cc3)c2)cc1 | 8.8 | -1.4 | -3.7 | 1.9 | 0.6 | /
CN(C)CCNc1ncnc2c1sc1nc(N3CCCC3)c3c(c12)CC(C)(C)OC3 | 7.4 | 4.6 | -11.0 | -6.2 | -4.7 | 28.9
CCOC(=O)c1cc(-c2ccc(/C=C3/C(=O)NC(=O)C(C#N)=C3C)o2)ccc1Cl | 45.3 | 0.2 | 38.6* | 3.0 | 2.8 | /
COc1cc(-c2cnc3c(NC=O)cc(-c4ccsc4)cn23)cc(OC)c1OC | / | / | 5.9 | 56.1* | / | 38.6
CCCNC(=O)C[C@H]1C[C@H]2c3cc(NC(=O)Nc4ccc(F)cc4)ccc3O[C@H]2[C@@H](CO)O1 | 9.0 | / | 0.0 | -6.1 | / | 8.7
C=C1C(=O)C23C(O)C1CCC2C12CCCC(C)(COC(C)=O)C1C(O)C3(O)OC2 (stereo not drawn) | 56.0 | / | -3.4 | -19.7 | / | 93.0*
Cc1ccc(-c2n[nH]c(=O)c3ccccc23)cc1S(=O)(=O)NCC1CCCO1 (stereo not drawn) | -1.0 | 1.3 | -1.2 | 71.3* | -5.2 | /
O/C=c1\ccc2cccc3nc(C(F)(F)F)nc1c23 | 10.4 | 53.0 | 33.5* | -21.6 | 37.4 | /
O=S(=O)(c1ccc(F)cc1)N1CCN(C(=S)NC2CC2)CC1 | -1.4 | / | 0.9 | 2.5 | / | -24.9
CCN(CC(=O)Nc1ccc(OC)cc1)C(=O)CCc1nc2ccccc2c(=O)[nH]1 | 4.5 | 3.1 | -1.6 | 89.9* | 1.2 | -7.3
SMILES | PfGluPho inh | APOBEC3A inh | NadD inh | Cardio protect | APOBEC3G inh | H9c2 TAG inh
COc1ccc(NC(=O)c2cc3c(COC(C)=O)cnc(C)c3oc2=Nc2cccc(C(=O)O)c2)c(OC)c1 | 67.8* | 0.3 | 3.2 | 9.5 | -3.5 | /
CCC1CCCCN1S(=O)(=O)c1ccc(C(=O)Nc2nnc(-c3cccs3)o2)cc1 (stereo not drawn) | -47.3 | -1.5 | 41.7* | 75.1* | -3.7 | -13.4
O=C(COc1ccc(Br)cc1)NCCCNC(=O)c1cnccn1 | -0.5 | -2.1 | -1.4 | -7.6 | -9.6 | /
C#CCN(C[C@@H]1[C@@H](OC(=O)NCc2ccccc2F)[C@@H](OC(=O)NCc2ccccc2F)Cn2c(=O)ccc(=O)n21)S(=O)(=O)c1ccc(C)cc1 | 2.9 | / | 7.2 | -4.4 | / | 69.3*
Cn1nc(C(=O)NCCCN2CCCCC2)c2c1-c1ccccc1SC2 | 12.3 | -1.6 | -2.4 | 8.3 | 3.4 | /
CCN1C(=O)N2C[C@H]3CON(C)[C@H]3C[C@H]2c2ccccc21 | / | / | -5.4 | 8.8 | / | /
CCn1c2ccccc2c2cc(/C=N/n3cnnc3)ccc21 | 28.1 | 0.7 | -4.8 | -3.7 | -1.1 | /
CN(CC(=O)Nc1cccc(F)c1)C(=O)Cc1n[nH]c(=O)c2ccccc12 | 4.4 | 3.8 | 2.2 | 74.1* | -3.7 | -9.2
CCCOc1ccc(C(=O)NCCO)cc1 | -4.5 | -2.5 | -3.1 | 4.7 | -7.6 | -8.3
Cc1cc(C)cc(C(=O)NCC(=O)NNC(=O)CSc2ccccc2F)c1 | 7.5 | 0.1 | 2.0 | 1.9 | -4.9 | 12.7
O=C(NN1CCOCC1)c1cc(-c2cccs2)nc2ccccc12 | -5.7 | 0.0 | -1.8 | 2.6 | -1.2 | /
CCCCCCCCCC(=O)N/N=C(\C)c1cccnc1 | -16.4 | 3.0 | 4.9 | -20.8 | 0.2 | -25.2
COC(=O)c1ccc(COC(=O)C2CCN(S(=O)(=O)c3c(C)cc(C)cc3C)CC2)o1 | 0.0 | / | -5.4 | -5.5 | / | -16.4
COc1cccc(/C=N/NC(=O)C[n+]2ccccc2)c1O | -34.4 | -5.1 | -3.2 | -0.8 | -9.2 | /
COc1cccc(/C=N/NC(=O)c2[nH]c(C)c(C(=O)N/N=C/c3cccc(OC)c3O)c2C)c1O | -35.9 | -5.2 | 34.8* | 31.9 | -8.3 | 22.2
COCCNC(=O)c1cc2c(c(-c3cccc(-c4cc5ccccc5o4)c3)n1)[C@H](CCO)N(S(=O)C(C)(C)C)C2 (stereo partly drawn) | / | / | 2.8 | 20.2 | / | /
CCN1c2ccccc2N(C)C1(C)c1ccccc1 (stereo not drawn) | 67.5* | / | -0.7 | -26.6 | / | /
N#Cc1cnc2nc(SCc3ccccc3)nn2c1 | 1.9 | 2.4 | -1.3 | 1.3 | -6.1 | /
CN(C)c1ccc(CC2C(=O)Nc3ccccc32)cc1 (stereo not drawn) | 82.9* | -5.0 | 0.4 | 4.8 | 44.6* | -0.2
